Results: the supplement of paper PMC10849652
About 7,900 targets were measured; listed, in parts, are those with a hit and a random draw of the rest. About 0.6% of all pairs of compound and target were hits.

Columns and labels:
Test in all cases: log2 fold change, soluble protein after heating vs DMSO (PISA); higher = thermal stabilisation; K562 cells, 10 uM, 30 min; active = over 0.2 and 3.5 SD of the protein, either way, in both replicates (recomputed)
[1] = compound: C1=CC=C(C=C1)[C@H](COC2=CC3=C(C=C2)NC(=O)N3)NC(=O)C4=CC=CN(C4=O)CC5=CC(=C(C=C5)F)F
Outline: (§1)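 K562 cells at 2×10^6 cells/mL were treated with 10 μM compound for 30 min. Aliquots were heated for 3 min across 48°C-58°C, pooled, and extracted in PBS with 0.5% NP-40 at 4°C; soluble protein was the supernatant after 21,000xg for 90 min. Soluble protein was quantified by TMTpro 16plex LC-MS/MS with channel sums equalised, and reported as log2 fold change in thermal stability against DMSO controls, with values from duplicates.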

[2] = compound: CC1=C(SC2=C1C(=N[C@H](C3=NN=C(N32)C)CC(=O)N)C4=CC=C(C=C4)Cl)C
Outline: as §1

[3] = compound: CC1=C2C(=CC=C1)N=C(N(C2=O)C3=CC=CC=C3C)CN4C=NC5=C(N=CN=C54)N
Outline: as §1

[4] = compound: Cc1sc2c(c1C)C(c1ccc(Cl)cc1)=N[C@@H](CC(=O)OC(C)(C)C)c1nnc(C)n1-2
Outline: as §1

[5] = compound: c1ccc([C@@H]2C[C@H]2NC2CCNCC2)cc1
Outline: as §1

Measured: log2 fold change

MRPS26 (UniProt Q9BYN8)
inactive: [1] -0.075 | [2] 0.061 | [3] -0.012 | [4] -0.009 | [5] 0.013

NOL7 (UniProt Q9UMY1)
UniProt Q9UMY1, sequence (Q9UMY1 whole entry, looked up): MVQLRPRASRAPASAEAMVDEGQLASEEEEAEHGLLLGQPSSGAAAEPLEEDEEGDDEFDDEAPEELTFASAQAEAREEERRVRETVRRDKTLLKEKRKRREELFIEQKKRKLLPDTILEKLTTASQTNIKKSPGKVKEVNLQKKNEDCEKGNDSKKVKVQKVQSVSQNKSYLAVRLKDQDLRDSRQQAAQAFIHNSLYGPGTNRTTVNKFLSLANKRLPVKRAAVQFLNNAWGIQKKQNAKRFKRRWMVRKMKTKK
inactive: [1] 0.168 | [2] -0.221 | [3] -0.265 | [4] 0.188 | [5] 0.057

OGFOD2 (UniProt Q6N063)
UniProt Q6N063, sequence (Q6N063 whole entry, looked up): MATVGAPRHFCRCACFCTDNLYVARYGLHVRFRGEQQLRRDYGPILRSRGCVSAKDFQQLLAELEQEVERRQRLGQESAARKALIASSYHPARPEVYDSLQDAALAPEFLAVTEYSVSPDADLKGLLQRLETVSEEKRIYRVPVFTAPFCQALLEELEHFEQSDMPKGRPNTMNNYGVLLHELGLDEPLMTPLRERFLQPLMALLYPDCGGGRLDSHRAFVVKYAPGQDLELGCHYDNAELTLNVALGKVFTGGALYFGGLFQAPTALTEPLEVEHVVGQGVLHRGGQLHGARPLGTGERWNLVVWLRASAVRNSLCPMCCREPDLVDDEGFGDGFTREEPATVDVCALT
inactive: [1] 0.124 | [2] 0.097 | [3] 0.024 | [4] 0.091 | [5] 0.053

MRPS16 (UniProt Q9Y3D3)
inactive: [1] -0.006 | [2] -0.033 | [3] -0.009 | [4] 0.014 | [5] -0.074

MRPS2 (UniProt Q9Y399)
inactive: [1] -0.084 | [2] 0.147 | [3] -0.042 | [4] 0.079 | [5] 0.003

NARS2 (UniProt Q96I59)
UniProt Q96I59, sequence (Q96I59 whole entry, looked up): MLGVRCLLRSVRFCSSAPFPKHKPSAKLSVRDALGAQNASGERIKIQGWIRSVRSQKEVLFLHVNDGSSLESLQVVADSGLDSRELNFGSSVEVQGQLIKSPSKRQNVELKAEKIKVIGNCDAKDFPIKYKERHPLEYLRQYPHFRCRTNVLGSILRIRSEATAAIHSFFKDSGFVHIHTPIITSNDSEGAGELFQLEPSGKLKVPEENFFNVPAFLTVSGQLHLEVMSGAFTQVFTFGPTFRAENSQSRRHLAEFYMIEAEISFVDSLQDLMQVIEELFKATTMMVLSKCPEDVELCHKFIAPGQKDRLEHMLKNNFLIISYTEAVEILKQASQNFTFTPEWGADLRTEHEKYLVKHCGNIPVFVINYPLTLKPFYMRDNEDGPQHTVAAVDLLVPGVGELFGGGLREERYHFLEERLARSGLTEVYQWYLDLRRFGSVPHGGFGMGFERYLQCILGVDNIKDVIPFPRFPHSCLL
inactive: [1] 0 | [2] 0.057 | [3] 0.059 | [4] 0 | [5] -0.027

NSDHL (UniProt Q15738)
UniProt Q15738, sequence (Q15738 whole entry, looked up): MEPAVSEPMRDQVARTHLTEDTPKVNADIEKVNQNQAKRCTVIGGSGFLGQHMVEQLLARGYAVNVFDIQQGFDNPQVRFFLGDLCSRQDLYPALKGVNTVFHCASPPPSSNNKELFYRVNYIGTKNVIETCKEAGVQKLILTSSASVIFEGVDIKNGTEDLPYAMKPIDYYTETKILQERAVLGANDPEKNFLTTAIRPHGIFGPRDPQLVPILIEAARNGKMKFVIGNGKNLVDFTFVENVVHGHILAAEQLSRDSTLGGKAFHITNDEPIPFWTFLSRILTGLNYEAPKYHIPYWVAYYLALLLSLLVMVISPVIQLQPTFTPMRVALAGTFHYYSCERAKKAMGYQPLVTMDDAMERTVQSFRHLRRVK
inactive: [1] 0.029 | [2] 0.047 | [3] 0.019 | [4] 0 | [5] -0.034

NFYC (UniProt Q13952)
UniProt Q13952, sequence (Q13952 whole entry, looked up): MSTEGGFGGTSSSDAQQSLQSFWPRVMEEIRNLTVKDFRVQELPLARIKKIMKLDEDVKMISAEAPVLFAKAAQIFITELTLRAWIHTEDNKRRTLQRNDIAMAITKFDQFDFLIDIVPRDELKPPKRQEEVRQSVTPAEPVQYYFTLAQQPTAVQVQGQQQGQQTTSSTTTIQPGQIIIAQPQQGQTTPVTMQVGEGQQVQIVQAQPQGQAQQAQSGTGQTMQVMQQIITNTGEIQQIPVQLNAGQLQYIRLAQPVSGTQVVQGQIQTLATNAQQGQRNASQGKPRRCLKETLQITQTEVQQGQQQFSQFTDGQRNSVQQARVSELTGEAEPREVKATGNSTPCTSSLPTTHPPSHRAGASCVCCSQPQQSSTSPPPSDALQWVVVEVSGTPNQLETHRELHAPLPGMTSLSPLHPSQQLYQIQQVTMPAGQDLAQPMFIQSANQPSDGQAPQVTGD
inactive: [1] 0.002 | [2] 0.063 | [3] 0.036 | [4] 0.014 | [5] -0.014

NOS1AP (UniProt O75052)
UniProt O75052, sequence (O75052 whole entry, looked up): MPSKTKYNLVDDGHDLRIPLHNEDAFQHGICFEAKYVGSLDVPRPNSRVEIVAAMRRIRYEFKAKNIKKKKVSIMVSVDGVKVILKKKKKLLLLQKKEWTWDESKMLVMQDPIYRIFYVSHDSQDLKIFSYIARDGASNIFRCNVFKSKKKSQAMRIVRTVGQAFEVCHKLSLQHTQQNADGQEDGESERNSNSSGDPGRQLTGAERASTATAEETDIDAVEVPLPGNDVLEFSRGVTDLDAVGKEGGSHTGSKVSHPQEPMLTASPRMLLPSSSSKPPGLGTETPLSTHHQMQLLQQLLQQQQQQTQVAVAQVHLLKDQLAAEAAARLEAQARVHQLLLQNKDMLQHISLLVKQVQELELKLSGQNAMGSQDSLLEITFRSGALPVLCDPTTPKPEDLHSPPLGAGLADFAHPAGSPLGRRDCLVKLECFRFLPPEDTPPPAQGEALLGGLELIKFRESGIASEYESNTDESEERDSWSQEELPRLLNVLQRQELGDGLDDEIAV
inactive: [1] -0.109 | [2] 0.025 | [3] 0.362 | [4] -0.141 | [5] -0.178
